Drawing on PubChem BioAssay (EPA / NIEHS), this text covers AC50 and outcome for 16 compounds.

Read-out in test [1]: Vascular endothelial growth factor receptor 2 (Homo sapiens) (UniProt P35968)
Description: BSK_4H_VEGFRII: BioMAP Diversity Plus: 4H Assay for Vascular endothelial growth factor receptor 2 (VEGFR2) Biomarker Activity (AID 2283031).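 As to AC50: cell-surface VEGFR2 protein level quantified by ELISA.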 The settings on record: primary human endothelial cells (HUVEC); actives raise or lower the signal. A digest of the protocol: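 HUVEC (human primary), 4H system; 24 h post-dose; VEGFRII by ELISA; bidirectional curve fit vs DMSO baseline; gain or loss of signal scored.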

Read-out in test [2]: Human Leukocyte Antigen - DR isotype (HLADR), HLA-DRA (gene 3122)
The test is described as follows: BSK_BE3C_HLADR: BioMAP Diversity Plus: BE3C Assay for Human Leukocyte Antigen - DR isotype (HLADR) Biomarker Activity (AID 2283032). The settings on record: primary human bronchial epithelial cells; actives raise or lower the signal. In outline: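 Chemicals are dosed onto BE3C bronchial epithelial cultures of human origin and left 24 h. HLA-DR is then measured by ELISA, and the endpoint is fitted in both directions using DMSO as the activity baseline.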

Read-out in test [3]: Vascular cell adhesion molecule 1 (VCAM1), VCAM1 (gene 7412)
Description: BSK_4H_VCAM1: BioMAP Diversity Plus: 4H Assay for Vascular cell adhesion molecule 1 (VCAM1) Biomarker Activity (AID 2283033).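 As to outcome: cell-surface VCAM-1 protein measured by ELISA.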 Conditions: primary human endothelial cells (HUVEC); actives raise or lower the signal. In outline:
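Chemicals are added to primary human umbilical vein endothelial cells. After 24 h, VCAM-1 levels are measured by ELISA. Values come from bidirectional fitting referenced to DMSO.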

Read-out in test [4]: Interferon-gamma inducible Protein 10 (IP10), CXCL10 (gene 3627)
The test is described as follows: BSK_BE3C_IP10: BioMAP Diversity Plus: BE3C Assay for Interferon-gamma inducible Protein 10 (IP10) Biomarker Activity (AID 2283034). The settings on record: primary human bronchial epithelial cells; actives raise or lower the signal. A digest of the protocol:
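IP-10 quantified by ELISA serves as the endpoint. Cells: primary human bronchial epithelium, read 24 h after compound addition. Activity is derived by bidirectional fitting with DMSO as negative control.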

Read-out in test [5]: Monokine induced gamma interferon (MIG), CXCL9 (gene 4283)
Description: BSK_BE3C_MIG: BioMAP Diversity Plus: BE3C Assay for Monokine induced gamma interferon (MIG) Biomarker Activity (AID 2283035).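 As to outcome: MIG protein measured by ELISA in BE3C cultures after 24 h of dosing.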 Conditions: primary human bronchial epithelial cells; actives raise or lower the signal. A digest of the protocol:
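Dose cells (human primary bronchial epithelial), incubate 24 h, quantify MIG by ELISA, then fit concentration–response in both directions relative to DMSO control.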

Read-out in test [6]: Transforming growth factor beta 1 (TGFb1), TGFB1 (gene 7040)
The test is described as follows: BSK_BE3C_TGFb1: BioMAP Diversity Plus: BE3C Assay for Transforming growth factor beta 1 (TGFb1) Biomarker Activity (AID 2283036;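 as to outcome: TGF-b1 protein level measured by ELISA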). Conditions: primary human bronchial epithelial cells; actives raise or lower the signal. A digest of the protocol:
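Bronchial epithelial primary cells are treated with test chemical, then TGF-b1 is quantified by ELISA after 24 hours. Values derive from bidirectional fitting against DMSO, with cytotoxicity checked by SRB staining in parallel cultures.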

Read-out in test [7]: Plasminogen activator inhibitor-1 (PAI1), SERPINE1 (gene 5054)
The test is described as follows: BSK_BE3C_PAI1: BioMAP Diversity Plus: BE3C Assay for Plasminogen activator inhibitor-1 (PAI1) Biomarker Activity (AID 2283037). The settings on record: primary human bronchial epithelial cells; actives raise or lower the signal. In outline: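 Values derive from bidirectional fitting against DMSO baseline of PAI-1 levels, measured by ELISA in human bronchial epithelial cells 24 h after compound addition.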

Read-out in test [8]: urokinase plasminogen activator (uPA), PLAU (gene 5328)
Description: BSK_BE3C_uPA: BioMAP Diversity Plus: BE3C Assay for urokinase plasminogen activator (uPA) Biomarker Activity (AID 2283038).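 As to outcome: uPA protein level quantified by ELISA in cell cultures; uPA read one day after compound addition.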 The settings on record: primary human bronchial epithelial cells; actives raise or lower the signal. In outline:
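ELISA read-out of uPA in human lung primary bronchial epithelial cultures, 24 h post-dosing. Gain or loss of signal fitted bidirectionally relative to DMSO baseline; cytotoxicity checked in parallel cultures via SRB total protein stain.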

Read-out in test [9]: Urokinase-type plasminogen activator receptor (uPAR), PLAUR (gene 5329)
The test is described as follows: BSK_BE3C_uPAR: BioMAP Diversity Plus: BE3C Assay for Urokinase-type plasminogen activator receptor (uPAR) Biomarker Activity (AID 2283039).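 As to outcome: uPAR protein level measured by ELISA on the cells; cells exposed to compound for one day before measurement.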 The settings on record: primary human bronchial epithelial cells; actives raise or lower the signal. A digest of the protocol: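 Steps: dose human primary bronchial epithelial cells, incubate 24 h, measure uPAR by ELISA, then fit gain- or loss-of-signal response bidirectionally relative to DMSO.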

Read-out in test [10]: Interleukin-6 (IL6), IL6 (gene 3569)
The test is described as follows: BSK_CASM3C_IL6: BioMAP Diversity Plus: CASM3C Assay for Interleukin-6 (IL6) Biomarker Activity for (AID 2283040). Conditions: primary human coronary artery smooth muscle cells; actives raise or lower the signal.

Molecules are shown by their SMILES. Active and inactive are the calls of the source. The calls were made as follows: active = hit-call score of the fitted dose curve at least 0.9, where 1 is the maximum; inactive = score below 0.9.

Consider `ClC(Cl)=C(c1ccc(Cl)cc1)c1ccc(Cl)cc1`, for which the AC50 in test [1] was 34.9 µM (active); in test [3], 28.6 µM (active); in [8], 13.1 µM (active). For the same compound, the result in test [2], in [4], in test [5], in test [6], in [7] and in [9] was inactive. Further, in test [10], the result was inactive.
As to `CCC(C)(c1ccc(O)cc1)c1ccc(O)cc1`, the result in test [1], in test [5], in test [6], in test [7], in test [9] and in [10] was inactive. The AC50 in test [2] was 24.5 µM (active); in [4], 28.9 µM (active); in [8] it was 4.96 µM (active).
On to `CCC(C)c1cc([N+](=O)[O-])cc([N+](=O)[O-])c1O` (centres undefined), for which the half-maximal activity concentration (AC50) in [1] is 8.81 µM (active); in test [2] it was 20 µM (active); in [3], 9.62 µM (active); in test [4] it was 1.87 µM (active); in test [6], 0.911 µM (active); in [7], 1.39 µM (active). Also, the AC50 in test [8] was 4.72 µM (active). The outcome in test [5], in test [9] and in test [10] was inactive.
In the case of `CCOC(=O)C(O)(c1ccc(Cl)cc1)c1ccc(Cl)cc1`, the AC50 was 27.9 µM (active) in test [1], 30.7 µM (active) in [3], 31.1 µM (active) in test [4] and 14.7 µM (active) in test [7]. Besides, the outcome in test [2], in test [5], in test [6], in test [8], in test [9] and in test [10] was inactive.
Take `ClC1=C(Cl)[C@]2(Cl)[C@@H]3[C@H]4C[C@H]([C@@H]5O[C@H]45)[C@@H]3[C@@]1(Cl)C2(Cl)Cl`: the outcome in test [1], in [2], in test [3], in [4], in test [5] and in test [6] was inactive. For the same compound, the outcome in test [7], in [8], in test [9] and in test [10] was inactive.
As to `Oc1ccc(C(c2ccc(O)cc2)(C(F)(F)F)C(F)(F)F)cc1`, the outcome in test [1] and in [10] was inactive. For the same compound, the AC50 in test [2] is 20.1 µM (active); in [3] it was 29.3 µM (active); in [4], 24.1 µM (active); in test [5], 37.3 µM (active); in test [6], 28.5 µM (active); in test [7] it was 21.4 µM (active). The results for the AC50 in [8] and in test [9] were 38.2 µM (active) and 38.1 µM (active), respectively.
As to `C=CC(N)=O`, the result in test [1], in [2], in test [3], in test [4], in [5] and in test [6] was inactive. The outcome in [7], in [8], in [9] and in test [10] was inactive.
On to `CC(c1ccc(O)cc1)(c1ccc(O)cc1)c1ccc(O)cc1`, for which the outcome in test [1] and in test [10] was inactive. The AC50 in [2] was 2.08 µM (active); in test [3], 24 µM (active); in test [4], 2.57 µM (active); in test [5], 2.2 µM (active); in [6], 1.92 µM (active); in test [7], 3.29 µM (active). Moreover, the AC50 in [8] was 3.25 µM (active); in test [9] it was 2.4 µM (active).
As to `O=C(NC(=O)c1cc(F)c(F)cc1Cl)Nc1cc(F)ccc1N1CCC(C(=O)O)CC1`, the outcome in [1], in test [2], in [3], in test [4], in [5] and in test [6] was inactive. Further, the result in [7], in [8], in test [9] and in [10] was inactive.
`CCCCCCCCOC(=O)c1ccccc1C(=O)OCCCCCCCC`: the result in test [1], in test [2], in test [3], in test [4], in test [5] and in [6] was inactive. The result in test [7], in test [8], in test [9] and in test [10] was inactive.
Take `Sc1ccccc1`: the outcome in test [1], in test [2], in test [3], in [4], in test [5] and in test [6] was inactive. Also, the result in [7], in test [8], in test [9] and in [10] was inactive.
For the compound `Clc1ccc(C(Cl)(Cl)Cl)cc1`, the result in test [1], in test [2], in test [3], in test [4], in test [5] and in test [6] was inactive. Also, the result in [7], in [8], in test [9] and in test [10] was inactive.
As for `CCOCCOC(C)=O`, the outcome in test [1], in test [2], in test [3], in test [4], in test [5] and in test [6] was inactive. The outcome in test [7], in [8], in test [9] and in [10] was inactive.
On to `Cc1ccccc1CO[C@@H]1C[C@@]2(C(C)C)CC[C@]1(C)O2`, for which the outcome in test [1], in test [2], in test [3], in [4], in [5] and in test [6] was inactive. Also, the result in test [7], in test [9] and in test [10] was inactive. For the same compound, the AC50 in [8] was 11.2 µM (active).
With `c1cc2ccc3cccc4ccc(c1)c2c34`, the outcome in test [1], in test [2], in test [4], in test [5], in test [6] and in test [7] was inactive. In addition, the result in test [8], in [9] and in test [10] was inactive. In addition, in test [3], the AC50 is 15.5 µM (active).
Turning to `Oc1ccc(Cl)cc1Cl`, the outcome in [1], in test [2], in test [3], in [4], in [5] and in test [6] was inactive. Moreover, the result in test [7], in test [8], in test [9] and in test [10] was inactive.
